Hits are enriched below; roughly 21% of the tested compounds scored in any of these assays.
NS1 inh: qHTS Assay for Inhibitors of Influenza NS1 Protein Function | hit rate 0.4% among 270,000 | AID 2326, 2010 | Potency, µM (top dose mostly 46.1 µM), inactives show top-dose activity, positive = more growth; note: potency is the fitted concentration of half-maximal effect; actives are rising curves; nearly all actives have a fitted effect of over 50% in size
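Compounds were scored for reversing the slow growth caused by influenza A NS1 in S. cerevisiae, measured by optical density at 600 nm. Assay medium contained 2% galactose at pH 6.0; NS1-free yeast of the same strain were the positive control.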
CHX counter: Cycloheximide Counterscreen for Small Molecule Inhibitors of Shiga Toxin; AID 2314, 2010; max response, %; hit rate 12% among 300,000; cell reporter, cycloheximide protein synthesis inhibition counterscreen; in the data active = max response mostly above about 13%, no sharp cut-off; inactive = mostly below about 14%; note: read at 38.3 µM for the half of the compounds with a filed dose; 0% is about no effect
SARS PLpro yeast: qHTS of Yeast-based Assay for SARS-CoV PLP | hit rate 0.19% among 330,000 | Potency, µM (highest dose often 32.9 µM), inactives show at the highest dose activity, positive = growth rescue, usual class: activators | S. cerevisiae expressing SARS-CoV PLpro, growth rescue; note: potency is the fitted concentration of half-maximal effect; 0% is about no effect; nearly all actives have a fitted effect of over 55% in size
Pf growth 48h: Primary qHTS for delayed death inhibitors of the malarial parasite plastid, 48 hour incubation; P. falciparum luciferase growth in erythrocytes, 48 h; AID 504832, 2011; hit rate 5.9% among 310,000; Potency, µM (top dose mostly 28.7 µM), for the others: top-dose activity change, negative = inhibition, actives largely listed as inhibitors; active = well fitted inhibition curve with a large enough effect; inconclusive = small, poorly fitted or top-dose-only effect, or another doubt; inactive = no such curve, though single readings can be large or run the other way; note: potency is the fitted concentration of half-maximal effect; % is set by controls: 0 for no effect and ±100 for the full control effect
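Here the parasites carry a stable luciferase gene and grow inside erythrocytes in Albumax-based RPMI medium with compound for one erythrocytic cycle. Activity is scored as loss of luminescent signal.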
Pf growth 96h: Primary qHTS for delayed death inhibitors of the malarial parasite plastid, 96 hour incubation; hit rate 6.9% among 320,000; P. falciparum luciferase reporter growth, 96 h; Potency, µM (highest dose often 28.7 µM), without a hit: at the top dose activity change, negative = inhibition, hits mostly inhibitors; active = well fitted inhibition curve with a large enough effect; inconclusive = small, poorly fitted or top-dose-only effect, or another doubt; inactive = no such curve, though single readings can be large or run the other way; note: potency is the fitted concentration of half-maximal effect; % is set by controls: 0 for no effect and ±100 for the full control effect
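Two-generation exposure (96 h) targets delayed-death phenotype. Reporter parasites carrying integrated firefly luciferase, in red cells at 2% hematocrit and 0.05% parasitemia final, kept at 37 C, 5% CO2; luminescence loss indicates inhibition.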
Shiga inhibitor: A qHTS for Small Molecule Inhibitors of Shiga Toxin; Vero cells, Shiga toxin protein synthesis inhibition reporter; inhibition, % at 38.7 µM; hit rate 9.2% among 290,000; AID 2315, 2010; in the data active = inhibition mostly above about 28%, no sharp cut-off; inactive = mostly below about 43%; note: 0% is about no effect
An asterisk follows results filed as active; ? = inconclusive; . = no result shown; [ ] = remark or other dose. Unless noted, calls come from the whole dose curve.

SMILES	NS1 inh	CHX counter	SARS PLpro yeast	Pf growth 48h	Pf growth 96h	Shiga inhibitor
CC(=O)Nc1ccc(-c2cn3ccsc3n2)cc1	-15%	30*	19%	229%	10µM*	62*
C[C@@H](C(=O)NCC1CC1)[C@@H]1C[C@@]1(C)[C@@H](NC(=O)OCc1ccccc1)c1ccccc1	-8%	3	4%	4.1µM*	4.1µM*	16
COc1ccc(NC(=O)CC(Cc2ccccc2)C(=O)O)cc1 (configuration not stated)	-1%	7	2%	-4%	4%	-20
Cc1ccc(NC(=O)CN2C(=O)NC3(CCCCCC3)C2=O)cc1Cl	.	.	2%	-12%	?	.
O=C(/C=C/c1ccc([N+](=O)[O-])cc1)OCC(=O)N1c2ccccc2Sc2ccccc21	8%	-2	14%	2%	0%	-12
Cc1ccc2nc(-c3cccc(N)c3)[nH]c2c1	-1%	17*	-41%	169%	-11%	33*
CCOC(=O)Cn1c(=O)oc2cc(S(=O)(=O)N3CCCc4ccccc43)ccc21	10%	-5	0%	.	-10%	-16
COc1ccc(C(C(=O)NC2CCCC2)N(C(=O)c2snc(-c3ccc(F)cc3)c2N)c2ccc(OC)cc2)cc1 (configuration not stated)	2%	11	1%	?	5.2µM*	20
Cc1nc(SCC#N)c2c(C)c(C)sc2n1	1%	-2	?	-8%	9.3µM*	-2
O=C(COC(=O)C1C2CC3OC(=O)C1C3C2)Nc1ccc(Br)cc1 (configuration not stated)	-1%	25	-1%	15%	2%	22
CNC(=O)CSc1nnc(-c2cccc(S(=O)(=O)N3CCOCC3)c2)n1-c1ccc(F)cc1	5%	-1	3%	6%	-13%	-7
C/C(N)=C(/C#N)C(=O)CSc1nc2ccccc2c(=O)n1CCCOC(C)C	3%	-5	21%	?	?	-11
O=C(c1ccc(Br)o1)N1CCN(c2ccccn2)CC1	-2%	9	-3%	-27%	2%	15
N#C/C(=C\c1cn(CCOc2ccccc2)c2ccccc12)C(=O)NCC1CCCO1 (configuration not stated)	20%	29*	-5%	9.3µM*	?	-25
c1ccc(N2CCN(Cc3ccnc4ccccc34)CC2)cc1	0%	1	1%	-17%	-2%	-2
CC(C)(C)c1ccc(OCC(=O)NCc2ccco2)c(Br)c1	-68%	30*	-17%	25%	2%	58
O=C(NCc1ccco1)c1cnn2c(C(F)F)cc(-c3ccccc3)nc12	-8%	-4	-3%	-12%	.	-22
Cc1cccc(-n2c(C)cc(C)c(C#N)c2=O)c1	3%	17*	0%	-8%	-63%[5.75 µM]	88*
COC(=O)c1cc2ccsc2n1Cc1cc(=O)n2ccccc2n1	-31%	28*	5%	?	48%	74*
CCOC(=O)c1c(C)[nH]c(C(=O)Cn2c(=O)oc3ccccc32)c1C	-4%	30*	-10%	6%	28%	16
O=C(c1cc(-c2ccc(Cl)cc2Cl)on1)N1CCCCCC1	-42%	38*	-5%	123%	55%	99*
O=C(COC(=O)c1ccccc1Nc1ccccc1)c1ccccc1	5%	30*	-27%	-1%	-24%	35
COc1ccc(NC(=O)C2CCCN2C(=O)Oc2ccccc2)cc1 (configuration not stated)	-2%	7	0%	?	16%	7
Cc1ccc(C(C2C(=O)CC(C)(C)CC2=O)C2C(=O)CC(C)(C)CC2=O)s1	-6%	7	-5%	-23%	36%	12
O=C(COC(=O)c1ccccc1Cl)NCc1ccco1	.	.	2%	.	.	.
SMILES	NS1 inh	CHX counter	SARS PLpro yeast	Pf growth 48h	Pf growth 96h	Shiga inhibitor
Cc1cc(NC(=O)c2ccccc2Cl)ccc1NC(=O)c1ccccc1Cl	-9%	-2	1%	3%	142%	.
O=C(O)c1ccccc1N=Cc1c(O)n(-c2nccs2)c(=O)c2ccccc12	6%	-1	0%	7%	1%	22
CN(C[C@H](c1ccccc1)N(C[C@H](Cc1ccccc1)N(CCc1ccccc1)N=O)N=O)N=O	10%	-2	0%	?	12µM*	-9
CC(=O)Nc1ccc(S(=O)(=O)N(C)CC(=O)OCC(=O)N2CCCCCC2)cc1	5%	-5	-1%	?	37%	-14
Cc1ccc(OCc2cn3cccnc3n2)cc1	?	55*	3%	92%	205%	104*
CCOc1ccc(OCC(=O)Nc2ccccc2N2CCCC2)cc1	.	.	-7%	?	12µM*	.
O=C(C[n+]1cc(-c2ccccc2)n2c1CCC2)c1cccs1	.	-4	0%	?	?	-4
Cc1cccnc1NC(=O)CCc1nnc2ccc(N3CCC4(CC3)OCCO4)nn12	14%	-1	-2%	19%	24%	0
CNc1ccccc1C(=O)OCC(=O)c1ccc(F)cc1	.	80*	1%	159%	77%	122*
Cn1nc(-c2ccccc2)cc1NC(=O)c1cccs1	-2%	6	-1%	11%	4%	11
O=C(CC1CCCCC1)Nc1ccc(-c2ccc3nncn3n2)cc1	.	6	2%	-9%	-23%	-6
C/C(=N\NC(=O)c1ccc(O)cc1)c1cccc(NC(=O)c2ccccc2C)c1	-2%	25*	-3%	33%	?	28*
Cc1cc(C)n(-c2nc(NCCCO)c3c4c(sc3n2)CCCC4)n1	-105%	18*	-3%	.	58%	43
Cc1cccc(NC(=O)COC(=O)c2nn(C)c(=O)c3ccccc23)c1C	.	.	-2%	.	.	.
O=C(COC(=O)/C=C/C(=O)OCC(=O)Nc1ccccc1F)Nc1ccccc1F	2%	-2	0%	?	25%	-2
COc1ccc(N2CCN(C(=O)CCCn3nnnc3CN3CCOCC3)C(C)C2)cc1 (configuration not stated)	-1%	5	4%	-9%	12µM*	-11
CC(C)(C)OC(=O)CNC(=O)c1nc[nH]c1C(=O)N1CCc2ccccc2C1	-7%	1	-1%	25%	3%	-2
Cc1ccc(C(=O)c2ccccc2C(=O)OCC(=O)Nc2ccc(SC(F)F)cc2)cc1	?	16*	4%	12%	5%	49
COc1ccc(C(=O)N=C2SC3CS(=O)(=O)CC3N2c2ccc(N(C)C)cc2)cc1OC (configuration not stated)	18%	11	0%	-22%	9.3µM*	9
NC(=O)NNC(=S)Nc1cccc2ccccc12	-4%	-1	1%	23%	0%	-20
COC(=O)c1ccc(/C=N/NC(=S)NCCN2CCOCC2)cc1	.	4	-4%	?	?	6
O=C1OC(c2ccccc2)/C(=C(/O)c2ccc(Cl)cc2)C1=O (configuration not stated)	-2%	13	16%	.	-27%	12
O=c1c2sccc2n(Cc2cc(=O)n3ccccc3n2)c(=O)n1-c1ccccc1	9%	1	15%	0%	4.7µM*	-5
CC(C)c1ccc(NC(=O)Cn2c(=O)oc3cccnc32)cc1	-1%	0	0%	14%	?	24
COc1cc(-c2nc3n(n2)C(c2ccc(F)cc2)C2=C(CCCC2=O)N3)cc(OC)c1OC (configuration not stated)	10%	-4	2%	5.2µM*	61%	-15
